# In PubChem BioAssay (Tox21):
# Records with an inconclusive call do not appear. Entries that show only a call come without a potency. The source made the active and inactive calls. Calls follow the shape of the full dose curve.
# Assay: qHTS assay to identify small molecule antagonists of the estrogen receptor alpha (ER-alpha) signaling pathway using the BG1 cell line (AID 743080);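 also: BG1 cells stimulated with 17beta-estradiol alongside compound; nearly all actives have a fitted effect of over 25% in size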
# Conditions: BG1Luc4E2 ERE-luciferase antagonist mode, luminescence; series mostly up to 70.3 µM
# Excerpt: National Center for Advancing Translational Sciences [NCATS]
# NIH Chemical Genomics Center [NCGC]
# U.S. Environmental Protection Agency [EPA]
# National Institutes of Environmental Health Sciences [NIEHS]
# National Toxicology Program [NTP]
# U.S. Food and Drug Administration [FDA]
# Estrogen receptor (ER), a nuclear hormone receptor, plays an important role in development, metabolic homeostasis and reproduction. Endocrine disrupting chemicals (EDCs) and their interactions with steroid hormone receptors like ER causes disruption of normal endocrine function. Therefore, it is important to understand the effect of environmental chemicals on the ER signaling pathway. To identify ER antagonists, BG1-Luc-4E2 cell line (provided by Dr. Michael Denison from University of California) has been used to screen the Tox21 10K compound library. BG1Luc4E2 cell line endogenously expresses full-length ER-alpha and is stably transfected with a plasmid containing four estrogen responsive elements (ERE) upstream of a luciferase reporter gene.
# Tox21 Assay Protocol Summary:
# BG1-Luc-4E2 cells were cultured in phenol red free assay medium containing 10% charcoal stripped FBS for 5 days before the assay was performed. The cells were dispensed at 4,000 cells/4 uL of assay medium per well into white wall/solid-bottom 1536-well plates using a Multidrop Combi (ThermoFisher Scientific, Waltham, MA) dispenser. The assay plates were incubated at a 37C and 5% CO2 for 24 h, and then 23 nL of compounds dissolved in DMSO, positive controls or DMSO only was transferred to the assay plate using a Pintool station (Kalypsys, San Diego, CA), followed by addition of 1 uL of 17beta-estradiol in assay medium using a Flying Reagent Dispenser (Aurora Discovery, San Diego, CA). After the plates were incubated at 37 C and 5% CO2 for 21.5 h, 1 uL of CellTiter-Fluor reagent (Promega, Madison, WI) of measuring cytotoxicity was added using Flying Reagent Dispenser (FRD) to each well. The assay plates were incubated at 37 C and 5% CO2 for additional 30 min and the fluorescence intensity was quantified by a ViewLux plate reader (PerkinElmer, Shelton, CT). For measuring luciferase reporter gene activity, 4 uL of ONE-Glo reagent (Promega) was added to each plate using an FRD and luminescence was quantified by a ViewLux plate reader after 30 min incubation at room temperature.
row,SMILES,Potency
1,NS(=O)(=O)c1cc2c(cc1Cl)NC(CSCc1ccccc1)=NS2(=O)=O,inactive
2,CNc1ncnc2nc[nH]c12,inactive
3,Cc1ccc(Nc2ccc(O)c3c2C(=O)c2ccccc2C3=O)cc1,inactive
4,c1ccc2cnncc2c1,inactive
5,C[N+](C)(C)CC[N+]1(C)Cc2c(Cl)c(Cl)c(Cl)c(Cl)c2C1,inactive
6,CC(C)(O)C(=O)c1ccc(OCCO)cc1,inactive
7,COc1ccc(COC=O)cc1,inactive
8,CCCCC1CCCCC(=O)O1 (stereo not given),inactive
9,CCO[Si](CCCN=C=O)(OCC)OCC,inactive
10,NC(=O)CCCCC1CCSS1 (stereo not given),inactive
11,Oc1cc(O)c2c(c1)O[C@H](c1ccc(O)c(O)c1)[C@H](O)C2,inactive
12,CC/C=C\C#N,inactive
13,O=S(=O)(O)c1ccccc1O,inactive
14,CCCCCCCCN(C)CCCCCCCC,inactive
15,COC(=O)[C@H]1[C@H]2C[C@@H]3c4[nH]c5cc(OC)ccc5c4CCN3C[C@H]2C[C@@H](OC(=O)COc2ccc(OC)cc2)[C@@H]1OC,inactive
16,O=C(O)C(O)[C@H](O)[C@@H](O)[C@H](O)[C@H](O)CO (stereo not given in full),inactive
17,CCCCCCCCCCCl,inactive
18,CC(C)(C)CC(C)(C)N,inactive
19,COCc1ccc(COC)cc1,inactive
20,O=[N+]([O-])c1ccc(CCO)cc1,inactive

row,SMILES,Potency
1,O=C(O)c1ccccc1S,inactive
2,CC1CCN(CCCC(=O)c2ccc(F)cc2)CC1,inactive
3,CC(C)(O)Cc1ccccc1,inactive
4,CCO[Si](C)(OCC)OCC,inactive
5,O=C1OC(=O)c2cc([N+](=O)[O-])ccc21,inactive
6,CCC(C)(C)C1CCC(OC)CC1 (stereo not given),inactive
7,Nc1[nH]c(=O)ncc1F,inactive
8,CC(C)[N+](C)(C)CC(O)COc1cccc2ccccc12 (stereo not given),inactive
9,CCCCCCC(=O)OCC,inactive
10,CCN(CC)C(=O)c1ccc(O)c(OC)c1,inactive
11,CC(=O)N[C@@H](CCC(N)=O)C(=O)O,inactive
12,CC(C)c1cccc(O)c1,inactive
13,CCc1cc(S(=O)(=O)O)c2cc(C(C)C)cccc1-2,inactive
14,C1COCCO1,inactive
15,COc1cccc(Br)c1,inactive
16,CC(C)CCCCCCN,inactive
17,NCCN1CCNC1=O,inactive
18,C=C(C)C(=O)OCCC(C)OC(=O)C(=C)C (stereo not given),inactive
19,NC(=O)Nc1nc2ccccc2[nH]1,inactive
20,CCC(=O)/C=C/c1ccc(OC)cc1,inactive
